RGS4 inh = Inhibitors of Regulator of G Protein Signaling (RGS) 4: qHTS. Regulator of G-protein signaling 4 (Homo sapiens), P49798. Transcreener GDP fluorescence polarization, RGS4-accelerated GTP hydrolysis. Potency, µM (doses to about 114 µM), for inactives: at the highest dose activity change, negative = inhibition, hits mostly inhibitors. 0.039% of 390,000 active. AID 504845, 2011; note: potency is the fitted concentration of half-maximal effect; % is set by controls: 0 for no effect and ±100 for the full control effect; nearly all actives have a fitted effect of over 75% in size
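MLSMR compounds (23 nl, pin-transferred) preincubated 10 min at room temperature with a 500nM (2x) first reagent, then RGS4 at 900nM (2x) plus Transcreener GDP mix added; fluorescence polarization (620/688 nm) read before and after 90 min at 30 °C.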
DRD3 agonist = qHTS of D3 Dopamine Receptor Agonist: qHTS. max activation, %. 0.58% of 410,000 active. AID 652048, 2013. D3R DiscoveRx beta-arrestin cells, luminescence, 90 min. D(3) dopamine receptor (Homo sapiens), P35462; in the data active = max activation above about 30%; note: 0% is about no effect
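Cells at 1500/well, incubated overnight, then treated with pinned compounds (dopamine as control) for 90 min at 37 degrees C. DiscoveRx reagent added for 30 - 60 minutes at room temperature; luminescence read.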
D3 antag = qHTS of D3 Dopamine Receptor Antagonist: qHTS. AID 652054, 2013. D(3) dopamine receptor (Homo sapiens), P35462. 2.5% of 360,000 active. D3R cells, DiscoveRx beta-arrestin luminescence, antagonist mode; stronger effect = lower value. max response, negative = inhibition, %; in the data active = max response below about -50%; inconclusive = no clear call, values can overlap the other calls; note: % is set by controls: 0 for no effect and ±100 for the full control effect
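Cells expressing the human receptor were seeded at 1500 cells/well, incubated overnight at 37 degrees C in 5% CO2, then exposed to library compounds with dopamine controls for 90 minutes at 37 degrees C before luminescent detection.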
B2AR arrestin = qHTS assay of beta-arrestin-biased ligands of beta2-adrenergic receptor; beta-arrestin recruitment to beta2AR, cell-based reporter; Potency, µM (top dose mostly 46.1 µM), without a hit: at the highest dose activation, most hits filed as activators; 0.02% of 330,000 active;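 note: potency is the fitted concentration of half-maximal effect; 0% = DMSO controls and full agonism = EC100 isoproterenol or metaproterenol; nearly all actives have a fitted effect of over 65% in size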
PTHR1 ag = qHTS for PTHR1 Agonists: Primary Screen; HEK293 GP2 PTHR1 cells, GloSensor cAMP luminescence, 1 h; Potency, µM (top dose mostly 115 µM), inactives show top-dose activation, usual class: activators; 0.075% of 410,000 active; note: potency is the fitted concentration of half-maximal effect; nearly all actives have a fitted effect of over 55% in size
Target sequence (Q03431 whole entry, looked up): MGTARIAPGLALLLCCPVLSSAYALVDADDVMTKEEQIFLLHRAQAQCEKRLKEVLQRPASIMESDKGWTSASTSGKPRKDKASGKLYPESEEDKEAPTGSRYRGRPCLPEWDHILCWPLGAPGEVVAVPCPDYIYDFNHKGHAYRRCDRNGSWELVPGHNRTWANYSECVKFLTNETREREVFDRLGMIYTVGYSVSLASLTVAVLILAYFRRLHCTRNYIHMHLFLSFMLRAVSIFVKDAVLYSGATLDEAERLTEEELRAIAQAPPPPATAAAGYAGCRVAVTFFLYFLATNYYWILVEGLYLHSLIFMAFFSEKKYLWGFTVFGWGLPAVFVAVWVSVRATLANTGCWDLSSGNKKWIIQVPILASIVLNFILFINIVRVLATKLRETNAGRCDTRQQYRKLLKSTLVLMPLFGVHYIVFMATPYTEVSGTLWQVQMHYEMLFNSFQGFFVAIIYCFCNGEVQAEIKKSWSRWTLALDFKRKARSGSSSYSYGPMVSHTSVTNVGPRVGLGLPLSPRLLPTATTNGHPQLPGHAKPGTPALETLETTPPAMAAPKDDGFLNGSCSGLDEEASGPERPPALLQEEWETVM
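HEK-293-derived GP2 cells expressing PTHR1 and a GloSensor cAMP reporter, 3,000/well, plated overnight, given luciferin plus IBMX (each 0.5 mM as added) for 1 h at 37 °C, then compound for 1 h at 37 °C. Luminescence was read after 15 min at room temperature.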
BRCA1 expr up = qHTS Assay to Identify Small Molecule Activators of BRCA1 Expression; Potency, µM (highest dose often 46.1 µM), for the others: top-dose activation, actives largely listed as activators; MCF7-BRCA1-FFLuc reporter, luminescence, 48 h; response scale: scaled: vehicle 0%, 10 µM genistein 100%; 1.1% of 380,000 active; AID 624202, 2012; note: potency is the fitted concentration of half-maximal effect; nearly all actives have a fitted effect of over 80% in size
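Luminescence from a BRCA1-driven firefly luciferase in MCF7 cells was read after 48 h compound exposure at 37 C. Data normalized against DMSO and a 10microM genistein activation control, then curve-fitted across the titration.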
Numbers without * were called inactive; i = inactive; ? = inconclusive; · = no result given; [ ] = remark or other dose. Rows were chosen to be rich in hits. Some 3.7% of all compounds tested hit in one or more screens of this group. Unless noted, calls come from the whole dose curve; as a rule, active = well fitted curve in the direction sought with a large enough effect; inconclusive = small, poorly fitted or top-dose-only effect, or another doubt; inactive = no such curve, though single readings can be large; an effect the other way counts as inactive or inconclusive.

SMILES	RGS4 inh	DRD3 agonist	D3 antag	B2AR arrestin	PTHR1 ag	BRCA1 expr up
CCCCC[C@H](O)/C=C/[C@H]1[C@H](O)CC(O)[C@@H]1C/C=C\CCCC(=O)O (stereo partly specified)	26.7µM*	·	·	·	·	·
Nc1[nH]c(C(=O)c2ccccc2)c(-c2ccccc2C(F)(F)F)c1C(=O)NCc1cccc2ccccc12	·	1.7	-27.5	·	i	12.1%
O=C(COc1ccccc1[N+](=O)[O-])Nc1ccc2c(c1)CCC2	-6.1%	2.1	7.6	0.0%	-50.1%	10µM*
COc1ccc(NC(=S)N(CCCN2CCC(C)CC2)Cc2cccs2)cc1Cl	-36.9%	-23.8	-79.8*	-0.2%	i	-52.0%
CC(=O)CC1(O)C(=O)Nc2ccccc21 (stereo unspecified)	20.5%	0.8	15.4	0.0%	i	5.3%
O=C(c1ccccc1NS(=O)(=O)c1ccc(F)cc1)N1CCCCC1	-20.1%	-8.5	-20.7	0.2%	-22.2%	1.9%
CCOC(=O)C1CCN(c2ncnc3c2cnn3-c2ccc(OC)cc2)CC1	15.5%	32.9*	16.6	-4.6%	-89.0%	-40.3%
COC(=O)c1c(-c2ccc(SC)cc2)sc2ccccc12	-3.2%	56.4*	41.8	-0.8%	i	78.0%
COCCn1nnnc1SCC(=O)c1ccc(F)cc1	?	-2.9	-66.9*	-0.1%	-22.3%	25.8%
COc1ccc(-c2nc(Cn3c(SCc4ccccc4F)nc4cccnc43)c(C)o2)cc1	4.5%	1.2	·	·	-38.1%	·
COC(=O)c1cc2ccsc2n1CC(=O)Nc1cc(C)cc(C)c1	-4.1%	-14.9	-73.5*	-0.5%	i	-1.6%
Cc1cc(Br)ccc1NC(=O)c1sc2ncn(Cc3ccccc3Cl)c(=O)c2c1C	-5.4%	-1.9	·	·	?	·
O=c1c2cnn(-c3ccc(F)cc3)c2ncn1Cc1ccccc1Cl	6.3%	9.8	·	·	i	·
CSc1ccc(CN2CCC(C)(Oc3cccc(C#N)c3)C2)cc1 (stereo unspecified)	·	-6.1	?	·	-8.6%	-17.7%
CCN(C[C@H]1N[C@@](Cc2ccccc2)(C(=O)OC)[C@H]2C(=O)N(Cc3ccccc3)C(=O)[C@@H]12)S(=O)(=O)c1ccc(-c2ccccc2)cc1	-27.9%	5.5	33.6	0.0%	-2.8%	1.3%
O=S(=O)(c1ccc2c(c1)OCCO2)N1CCN(Cc2ccc3c(c2)OCO3)CC1	-0.2%	2.2	-50.4*	-0.4%	i	-6.4%
CCc1ccccc1NC(=O)NC1CCCCC1	-31.0%	-15.3	43.2	-0.7%	-13.7%	-12.7%
CCOC(=O)c1c(NC(=O)COC(=O)c2nccnc2N)sc(C(=O)N(C)C)c1C	-15.0%	1.0	15.2	-0.2%	i	5.8%
CC1(Oc2ccc(Cl)cc2)CCN(Cc2ccc(OC(F)(F)F)cc2)C1 (stereo unspecified)	·	-6.2	5.1	·	-17.9%	0.0%
Cc1cc(Br)ccc1OCCCCN1CCC(C)CC1	3.8%	-27.2	-75.7*	-0.4%	10.4%	-51.9%
C/C(=N\O)c1sc(-c2ccccc2)nc1C	7.5%	1.8	9.5	-1.0%	-21.6%	2.51µM*
CCCSc1nnc(CSc2nc(C)cc(C)n2)n1C	6.1%	1.7	-11.1	0.0%	-32.6%	-3.9%
Nc1ncnc2c1ncn2[C@@H]1O[C@H](COP(=O)(O)OP(=O)(O)OP(=O)(O)OP(=O)(O)OC[C@@H]2O[C@H](n3cnc4c(N)ncnc43)[C@@H](O)[C@H]2O)[C@@H](O)[C@H]1O	2.99µM*	·	·	·	·	·
CC(O)(c1cccc(F)c1)c1nc(-c2ccc(S(C)(=O)=O)cc2)cs1 (stereo unspecified)	·	-13.1	-11.5	·	-83.5%	-7.5%
CN1C(=O)[C@H]2[C@@H](c3ccc(C(F)(F)F)cc3)N[C@]3(CCCN(Cc4cccn4C)C3=O)[C@H]2C1=O	·	-2.0	-20.9	·	-23.8%	-30.5%
SMILES	RGS4 inh	DRD3 agonist	D3 antag	B2AR arrestin	PTHR1 ag	BRCA1 expr up
COCc1nnc(NC(=O)c2ccc(S(=O)(=O)N(CC(C)C)CC(C)C)cc2)o1	-10.4%[11.4 µM]	6.6	9.4	0.3%	i	-47.4%
COc1ccc(CNC(=O)c2nc(S(=O)(=O)Cc3ccccc3)ncc2Cl)cc1	-49.7%	-5.2	-97.1*	-0.5%	-4.7%	-95.2%
Cc1sc2ccccc2[n+]1C	·	·	·	·	·	-3.8%
Cc1ccc(NC(=O)c2ccc(NCc3ccc(F)cc3)nc2)cc1	-37.7%	20.1	8.5	2.9%	-12.1%	-10.3%
CN=c1scc(-c2ccco2)n1/N=C/c1ccc(O)c(O)c1	?	51.0*	-9.8	-1.1%	-25.8%	-0.2%
CCOC(=O)C1=C(C)N=C2c3ccccc3C(=O)C2C1c1ccc(Cl)cc1 (stereo unspecified)	-37.5%	-19.1	?	-0.2%	-19.1%[57.5 µM]	-58.5%
CC1(/[N+]([O-])=C\c2ccccc2F)CCCCC1=O (stereo unspecified)	7.5%	10.5	0.8	0.0%	i	0.6%
COCc1c(C(=O)N2CCN(CCOc3ccccc3)CC2)oc2ccccc12	8.4%	87.8*	-6.9	-0.1%	-23.0%	-1.4%
CCOC(=O)c1nn(-c2ccc3c(c2)OCO3)cc1O	-4.5%	-4.0	13.6	0.8%	-7.1%[57.5 µM]	3.16µM*
O=C(NCCc1ccccn1)c1cc2ccccc2o1	9.2%	-7.1	-8.8	1.0%	-3.0%	10µM*
COc1ccc(N2CCN(CCOc3ccc4c(C)cc(=O)oc4c3)CC2)cc1	-5.8%	-16.6	-50.9*	?	i	-7.3%
O=C(Nc1ccccc1C(=O)OCC(=O)c1c[nH]c2ccccc12)c1ccco1	-19.5%	34.8*	18.6	0.5%	-3.7%	-1.3%
CCNC(=S)N/N=C/c1cccc(C)c1	2.5%	0.0	-4.8	-0.3%	i	10µM*
Cc1nc2cc(Nc3nnc(-c4ccccc4)c4ccccc34)ccc2n1C	6.9%	-13.0	-14.2	-0.8%	-7.0%	4.47µM*
CCOc1ccc2nc(NC(=O)c3cc(=O)c4cc(C)cc(C)c4o3)sc2c1	10.8%	-3.1	·	·	i	·
Cc1ccc(-n2c(Cl)c(Cl)nc(Cl)c2=O)cc1	-99.1%	-48.0	-106.2*	?	-7.4%	-104.7%
Fc1ccc(CNn2cnnc2SCc2ccc(F)cc2)cc1	-1.1%	40.6*	-9.3	-0.3%	-0.6%[57.5 µM]	1.6%
Cc1ccc(N=Nc2c(N)nn(-c3ccccc3)c2N)cc1	-12.0%	-10.1	-17.3	-0.7%	-8.3%	16.7%
